Screens (PubChem BioAssay)
Compounds with a hit are over-represented: about 12% of the library has one in this group of screens.
HP1b binding inh: HTS for Inhibitors of HP1-beta Chromodomain Interactions with Methylated Histone Tails; Chromobox protein homolog 1 (Homo sapiens), P83916; AlphaScreen HP1-beta / biotin-H3K9me3 peptide binding; Potency, µM (series often up to 114 µM), inactives show at the top dose activity change, negative = inhibition, most hits filed as inhibitors; 0.56% of 390,000 active; AID 540317, 2011; further: nearly all actives have a fitted effect of over 70% in size
Target sequence (P83916 whole entry, looked up): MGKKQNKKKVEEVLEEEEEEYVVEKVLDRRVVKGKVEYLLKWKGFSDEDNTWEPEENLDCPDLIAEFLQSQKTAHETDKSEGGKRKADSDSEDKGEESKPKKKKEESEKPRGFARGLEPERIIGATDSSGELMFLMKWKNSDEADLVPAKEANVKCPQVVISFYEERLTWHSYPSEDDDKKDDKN
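HP1-beta protein (50 nM final) preincubated 30 min at room temperature with biotinylated H3(1-18)K9me3 peptide (50 nM) in PBS pH 7.4, 0.01% Tween-20, then compound added for 30 min. AlphaScreen streptavidin donor/nickel chelate acceptor beads (10 ug/mL final), 30 min dark, luminescence read.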
BAZ2B inh: qHTS Assay for Inhibitors of BAZ2B; Bromodomain adjacent to zinc finger domain protein 2B (Homo sapiens), Q9UIF8; AlphaScreen BAZ2B-H3K14Ac peptide displacement; Potency, µM (top dose mostly 114 µM), for inactives: top-dose activity change, negative = inhibition, actives largely listed as inhibitors; 4.4% of 360,000 active; AID 504333, 2011; further: on the % scale 0 is the no-effect control and ±100 the full control effect; nearly all actives have a fitted effect of over 60% in size
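Compounds, titrated to a top concentration of 110 uM, were incubated 30 min at room temperature with preformed BAZ2B/acetyl-K14 H3 peptide complex (50 nM each). Proximity signal was measured by AlphaScreen after 20 min with beads.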
Sfp inh: qHTS Assay for Inhibitors of Bacillus subtilis Sfp phosphopantetheinyl transferase (PPTase) | 4'-phosphopantetheinyl transferase ffp (Bacillus subtilis), Q9F4F7 | Biochemical Sfp PPTase activity, qHTS | Potency, µM, inactives show largest response in the series, negative = inhibition, most hits filed as inhibitors | 3.5% of 310,000 active | AID 1490, 2009;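 further: the enzyme is Sfp with the accession as filed and its product quenches rhodamine fluorescence; 0% = enzyme reaction without inhibitor and -100% = no enzyme wells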
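Step 1, compound plus 15 nM Sfp-PPTase, 15 min, room temperature. Step 2, add rhodamine-CoA (5 uM) and BHQ-2-YbbR (12.5 uM). Step 3, read 525/598 nm fluorescence at 0 and 30 min.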
JMJD2A Tudor: qHTS Assay for Inhibitors of JMJD2A-Tudor Domain. Lysine-specific demethylase 4A (Homo sapiens), O75164. AlphaScreen JMJD2A-Tudor / H3K4me3 peptide binding. Potency, µM (doses to about 114 µM), for the others: at the highest dose activity change, negative = inhibition, actives largely listed as inhibitors. 4.4% of 390,000 active; further: on the % scale 0 is the no-effect control and ±100 the full control effect; nearly all actives have a fitted effect of over 50% in size
G9a block: qHTS Assay for Inhibitors of Histone Lysine Methyltransferase G9a. AID 504332, 2011. 8.8% of 350,000 active. G9a H3K9 monomethylation, AlphaScreen, 2 h. Potency, µM (doses to about 102 µM), without a hit: top-dose activity, negative = inhibition, usual class: inhibitors; further: on the % scale 0 is the no-effect control and ±100 the full control effect; nearly all actives have a fitted effect of over 75% in size
Target sequence (Q96KQ7 913-1193 limits assumed): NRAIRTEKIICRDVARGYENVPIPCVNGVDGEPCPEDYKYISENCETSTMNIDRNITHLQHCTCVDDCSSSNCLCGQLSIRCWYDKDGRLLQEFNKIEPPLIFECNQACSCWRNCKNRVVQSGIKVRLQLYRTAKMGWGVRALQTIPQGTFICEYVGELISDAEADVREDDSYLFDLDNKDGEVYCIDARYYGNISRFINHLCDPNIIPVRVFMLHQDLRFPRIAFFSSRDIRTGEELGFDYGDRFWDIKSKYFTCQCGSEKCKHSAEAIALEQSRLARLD
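Chemiluminescent proximity detection of H3K9 monomethylation, read after 10 min bead incubation in the dark. Reaction: 20 nM G9a, 500 nM biotin-H3K9 peptide, 20 uM SAM cofactor, 2 h, room temperature, following 15 min enzyme-compound preincubation.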
An asterisk follows results filed as active; ? = inconclusive; · = not tested or not shown; ! = not active in a repeat; [ ] = dose if it differs, or a comment. The call rests on the fitted dose curve; in most records, active means well fitted curve in the direction sought with a large enough effect; inconclusive means small, poorly fitted or top-dose-only effect, or another doubt; inactive means no such curve, though single readings can be large; an effect the other way counts as inactive or inconclusive. Potency means the concentration at half of the fitted maximal effect.

SMILES	HP1b binding inh	BAZ2B inh	Sfp inh	JMJD2A Tudor	G9a block
O=C(O)c1cc(N=Nc2c(O)ccc3ccccc23)cc(C(=O)O)c1	?	?	11.8%	28.2µM*	?
C=CC[n+]1c(/C=C2\C=Cc3cc(C)ccc3N2CC)ccc2ccccc21	?	35.5µM*	-13.1%	50.1µM*	28.2µM*
O=C(CCc1ccccc1)NCc1ccccn1	42.7%	13.8%	-19.8%	-2.6%	47.9%[59 µM]
C=CCN1C(=O)/C(=C\C(C)=C\c2ccccc2)SC1=S	?	?	11.5%	?	24.3%[0.501 µM]
COc1ccc(OC)c(NC(=O)C2C3CCC(C3=C(C)C)C2C(=O)O)c1 (configuration not stated)	5.6%	-25.6%	39.8µM*	?	8.91µM*
CCC(=O)n1nc(-c2ccco2)nc1N	7.8%	-22.4%	4.2%	-6.8%	44.7µM*
CCN(CC)C(=O)c1ccc2c(=O)n(Cc3cccc(Br)c3)c(=S)[nH]c2c1	23.1%	9.2%	8.9%	-18.8%	-3.0%
S=C(Nc1ccccc1)Nc1nccs1	-8.0%	-13.6%	?	?	26.7µM*!
Cc1ccc(S(=O)(=O)NNC(=O)Nc2ccccc2F)c(C)c1	29.9%	-18.1%	11.8%	-11.5%	50.1µM*
CC(=O)c1cccc(NC(=O)c2cccc(S(=O)(=O)N3CCOCC3)c2)c1	29.3%	5.7%	13.1%	-0.7%	45.3%
c1ccc(CN(Cc2ccco2)C(c2ccncc2)c2nnnn2C2CCCC2)cc1 (configuration not stated)	-3.2%	?	-27.2%	?	20µM*
Clc1ccccc1C1CC(c2ccccc2)=Nc2ccccc2N1 (configuration not stated)	19.1%	?	-18.5%	-3.9%	·
CCN(CC)CCCNCC(=O)Nc1ccc2c(c1)CCC2	?	56.2µM*	89.1µM*	28.2µM*	35.5µM*
O=[N+]([O-])c1ccc(NC(=S)N2CCCC2)cc1	24.8%	-22.0%	10.7%	-18.9%	20.8%
O=C(NC1CCN(Cc2ccccc2)C1)c1cc(S(=O)(=O)N2CCOCC2)ccc1Cl (configuration not stated)	-32.1%	-1.5%	·	-18.6%	8.3%[2.33 µM]
O=c1c2cc3c(cc2nc2sc(Nc4cccc([N+](=O)[O-])c4)nn12)OCO3	43.1%	?	·	-17.5%	1.41µM*
CCOC(=O)c1c(CSc2ccccc2)n(C)c2cc(Br)c(OCC(O)CNC(CO)(CO)CO)cc12 (configuration not stated)	56.2µM*	?	?	?	39.8µM*
CCCc1nc2sc3c(SCC(=O)NCc4ccco4)ncnc3c2c2c1CCC2	?	28.2µM*	50.1µM*	22.4µM*	39.8µM*
O=C(CCC(=O)N(CC(=O)NC1CCCCC1)Cc1ccc(F)cc1)Nc1nccs1	22.8%	-16.0%	-3.9%	-5.6%	12.5%
CC(C)(C)c1ccc(S(=O)(=O)Nc2ccc(Cc3ccncc3)cc2)cc1	4.1%	-32.2%	-0.7%	?	-47.5%[59 µM]
Cc1cc(Cl)c(OCCOCCN2CCC(C)CC2)c(Br)c1	-19.6%	?	-4.6%	7.94µM*	?
COc1ccccc1N1CCN(C(=O)C(=O)c2c(C)n(C)c3ccccc23)CC1	3.1%	-20.1%	1.4%	-12.0%	-4.5%
COC(=O)Cc1c(O)ccn(Cc2ccccc2OC)c1=O	32.8%	2.3%	16.9%	5.1%	20.8%[59 µM]
COc1cc(NC(=O)NC(C)c2c(-n3cccc3)sc3c2CCCC3)cc(OC)c1OC (configuration not stated)	3.0%	-19.9%	·	-17.2%	-27.5%[59 µM]
Cc1ccc(NC(=O)CSCC(=O)N2CCCc3ccccc32)cc1	32.5%	8.8%	·	-1.7%	44.7µM*
SMILES	HP1b binding inh	BAZ2B inh	Sfp inh	JMJD2A Tudor	G9a block
COc1cc(-c2nc(-c3ccccc3)c(-c3cccs3)[nH]2)cc(OC)c1O	?	50.1µM*	1.3%	44.7µM*	-6.4%[12.7 µM]
O=C1CCCCC1CCc1ccncc1 (configuration not stated)	37.9%	·	·	-2.1%	·
O=C(N/C=C\c1ccccc1)NCc1ccc(Cl)cc1	17.7%	2.2%	23.7%	-9.6%	?
O=C1NN(c2ccccc2)C(=O)/C1=C/c1ccc(Sc2ccc(Cl)cc2)o1	-7.6%[57 µM]	-36.5%	-1.8%	?	?
Cc1ccccc1NC1=CC(=O)CC(C)(C)C1	4.9%	1.9%	-1.5%	8.8%	18.4%[59 µM]
C=CCn1c(-c2ccc(S(=O)(=O)N3CCOCC3)cc2)csc1=Nc1ccccc1	-10.6%	6.31µM*	-24.6%	?	7.3%[0.501 µM]
Cc1cc(C)cc(NC(=S)Nc2ccccn2)c1	15.2%	?	-6.0%	-23.9%	-18.7%[59 µM]
Cc1ccc(NC(=O)c2cc(N3C(=O)CCC3=O)ccc2N2CCOCC2)cc1	39.2%	-16.3%	10.1%	-10.7%	-3.3%
CC1=C(C(N)=O)C(c2ccco2)C(C(N)=O)=C(C)N1	41.2%	?	?	-1.6%	56.2µM*
CCCOc1ccc(Cl)cc1CN1CCOCC1	32.8%	1.5%	-8.1%	?	-17.2%[59 µM]
Cn1cc(Br)c(C(=O)Nc2sc3c(c2C(N)=O)CCCC3)n1	-10.5%	-5.3%	-27.9%	-18.7%	35.5µM*
O=S(=O)(c1ccccc1)N1N=C(c2ccc(Cl)cc2)CC1c1ccco1 (configuration not stated)	16.1%	-0.2%	·	-26.0%	44.7µM*
O=C(c1ccccc1)c1ccc(OCCCN2CCCC2)cc1	?	?	-37.3%	10µM*	2.51µM*
Cc1[nH]n(-c2ccccc2)c(=O)c1/C=N\NC(=O)C1COc2ccccc2O1 (configuration not stated)	19.3%	70.8µM*	7.0%	?	8.1%[59 µM]
COc1ccccc1C(=O)Nc1nc2nc(C)cc(=O)n2[nH]1	6.3%	-3.3%	·	-29.6%	-27.5%[59 µM]
CNS(=O)(=O)c1cn(CC(=O)Nc2ccc(C)cc2C)cc1S(=O)(=O)NC	83.6%	13.6%	·	-17.6%	11.1%[59 µM]
COc1c(O)cccc1O	·	·	9.3%	·	-36.3%[2.33 µM]
